Screening data: PubChem BioAssay, The Scripps Research Institute Molecular Screening Center
GPR151 activ = activators of human GPR151, primary screen, cell-based, PathHunter beta-arrestin, luminescence; G-protein coupled receptor 151 (Homo sapiens), Q8TDV0; AID 1508602, 2020; 650,000 compounds, 1% hits; PathHunter beta-arrestin GPR151 cells; activation, % at 11.2 µM; in the data active = activation above about 4.9%;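 note: 0% = median of compound wells and 100% = cells with positive control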
TEAD-YAP block = TEAD-YAP interaction inhibition, primary screen, TEAD-YAP interaction inhibitor project, luminescence, HEK-TIYL cells; TEAD-Gal4/YAP UAS-luciferase luminescence; inhibition, % at 9.12 µM; 640,000 compounds, 1.4% hits; AID 1259422, 2018; in the data active = inhibition above about 32%;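 note: 0% = median of test compound wells and 100% = reference inhibitor wells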
FBW7 activator = FBW7 E3 ligase activators, primary screen, biochemical, AlphaScreen, human | normalized activity (activation), % at 26.1 µM | 650,000 compounds, 0.13% hits | AlphaScreen FBW7–phospho-cyclin E peptide binding, activator screen | F-box/WD repeat-containing protein 7 (Homo sapiens), Q969H0; in the data active = normalized activity above about 1.9%;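 note: purified mutant Fbw7 with reduced substrate affinity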
MITF primary = MITF inhibitors, primary screen, biochemical, AlphaScreen, human | Microphthalmia-associated transcription factor (Homo sapiens), O75030 | AlphaScreen MITF homodimerization, bead proximity signal | inhibition, % at 2.6 µM | 650,000 compounds, 0.91% hits; in the data active = inhibition above about 50%;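 note: 0% = vehicle wells with protein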
Target sequence (O75030 whole entry, looked up): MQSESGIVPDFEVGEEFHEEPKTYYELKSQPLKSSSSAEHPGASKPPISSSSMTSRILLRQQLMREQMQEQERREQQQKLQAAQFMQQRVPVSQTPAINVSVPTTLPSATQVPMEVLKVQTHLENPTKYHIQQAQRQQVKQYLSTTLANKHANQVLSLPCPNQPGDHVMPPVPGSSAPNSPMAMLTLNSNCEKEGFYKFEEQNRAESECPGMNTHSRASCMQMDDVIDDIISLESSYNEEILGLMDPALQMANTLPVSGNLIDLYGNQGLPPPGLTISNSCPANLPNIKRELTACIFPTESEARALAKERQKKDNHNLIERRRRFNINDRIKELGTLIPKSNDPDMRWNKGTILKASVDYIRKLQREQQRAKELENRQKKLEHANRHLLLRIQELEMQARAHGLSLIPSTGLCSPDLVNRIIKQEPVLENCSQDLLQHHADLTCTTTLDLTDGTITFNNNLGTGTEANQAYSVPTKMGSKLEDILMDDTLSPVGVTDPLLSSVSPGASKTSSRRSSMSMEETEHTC
MITF inh conf = MITF inhibitors, retest of hits, confirmation, biochemical, AlphaScreen, triplicate; shares compounds with MITF primary; AlphaScreen MITF homodimerization, biotin/His-MITF beads; inhibition, % at 2.6 µM; 4,700 compounds, 16% hits; AID 1259372, 2018;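 active = inhibition above a cutoff derived from the DMSO control wells, cut at about 28% in these data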;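 note: 0% = MITF dimer wells with DMSO only; inhibitors lower the bead chemiluminescence by keeping MITF from dimerizing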
AlphaScreen DR = AlphaScreen optical interference compounds, dose response, counter-screen, biochemical, HTS; shares compounds with MITF primary; AlphaScreen optical interference counterscreen, cell-free; IC50, µM; 480 compounds, 6% hits; call rule not given here
AlphaScreen intf2 = AlphaScreen optical interference compounds, counter-screen for MITF inhibitor project, biochemical, triplicate | 4,700 compounds, 7.6% hits | LysRS AlphaScreen counterscreen, signal interference | inhibition, % at 2.6 µM | shares compounds with MITF primary;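 active = inhibition above a cutoff derived from the DMSO control wells, cut at about 30% in these data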
The depositor's hits bear a star. Hits are enriched below; roughly 3.5% of the tested compounds scored in any of these assays.

How did O=C(COc1ccccc1)Nc1ccc(N2CCC(NCCN3CCNC3=O)CC2)cc1 do in these assays?
GPR151 activ: 0; TEAD-YAP block: 9; FBW7 activator: 0; MITF primary: 1

What do the screens show for `CCN1CCN(CCOCCOc2cccc(Oc3ccccc3)c2)CC1`?
GPR151 activ: 0; TEAD-YAP block: -1; FBW7 activator: 0; MITF primary: 79*; MITF inh conf: 6; AlphaScreen intf2: 13

What do the screens show for `COc1cc2cc3c(N)c(C(=O)NCc4ccco4)sc3nc2cc1OC`?
GPR151 activ: -1; TEAD-YAP block: -67; FBW7 activator: 0; MITF primary: 25

Results for NC(=O)CCc1nc2cc(Cl)ccc2n(Cc2ccccc2)c1=O ?
GPR151 activ: 0; TEAD-YAP block: -1; FBW7 activator: 0; MITF primary: -7

What do the screens show for `CS(=O)(=O)c1ccccc1C(=O)Nc1nc(-c2ccccn2)cs1`?
GPR151 activ: 1; TEAD-YAP block: 19; FBW7 activator: -2; MITF primary: 57*; MITF inh conf: 38*; AlphaScreen intf2: 100*

What do the screens show for `CC(C)CCNC(=O)CN(C(=O)c1snc(C(N)=O)c1N)c1ccc(F)cc1`?
GPR151 activ: 0; TEAD-YAP block: -7; FBW7 activator: 0; MITF primary: 5

How did CC(=O)N(C1=C(N2CCOCC2)C(=O)c2ccccc2C1=O)c1cccc(Cl)c1 do in these assays?
GPR151 activ: -3; TEAD-YAP block: 13; FBW7 activator: -1; MITF primary: 6

How did Fc1ccc(N2CCN(Cc3ccc(Br)o3)CC2)cc1 do in these assays?
GPR151 activ: 2; TEAD-YAP block: 0; FBW7 activator: 0; MITF primary: 51*; MITF inh conf: 3; AlphaScreen intf2: 6

What do the screens show for `CCN(CC(=O)Nc1ccc(C(C)=O)cc1)CC(=O)Nc1ccc2c(c1)OCCO2`?
GPR151 activ: 0; TEAD-YAP block: -1; FBW7 activator: 0; MITF primary: 80*; MITF inh conf: 9; AlphaScreen intf2: 12

How did O=C(c1csc(Nc2cccc3ccccc23)n1)N1CCCC1 do in these assays?
GPR151 activ: -1; TEAD-YAP block: 8; FBW7 activator: 1; MITF primary: 77*; MITF inh conf: -5; AlphaScreen intf2: 13

How did COc1cc(C(=O)Nc2cccnc2)ccc1OCc1ccccc1Cl do in these assays?
GPR151 activ: 0; TEAD-YAP block: -2; FBW7 activator: 0; MITF primary: 74*; MITF inh conf: -3; AlphaScreen intf2: -2

Results for CN(Cc1cscn1)Cc1ccc(C(=O)NCc2cccs2)c(=O)[nH]1 ?
GPR151 activ: -1; TEAD-YAP block: 9; FBW7 activator: -1; MITF primary: 10

How did Fc1ccc(CN2CCN(Cc3ccc4ccccc4c3)CC2)cc1 do in these assays?
GPR151 activ: 1; TEAD-YAP block: -7; FBW7 activator: 0; MITF primary: 79*; MITF inh conf: 20; AlphaScreen intf2: 14

What do the screens show for `Cc1cc(C)nc(SCc2cc(=O)c(OC(=O)c3c(F)cccc3F)co2)n1`?
GPR151 activ: 0; TEAD-YAP block: -8; FBW7 activator: 0; MITF primary: 8

How did N#C/C(=C\c1ccc(-c2ccccc2C(=O)O)o1)C(=O)NCc1ccco1 do in these assays?
GPR151 activ: -1; TEAD-YAP block: -3; FBW7 activator: -1; MITF primary: 76*; MITF inh conf: 64*; AlphaScreen DR: >6.5; AlphaScreen intf2: -5

How did CCOc1ccc(OCCCNCCOC)cc1 do in these assays?
GPR151 activ: 0; TEAD-YAP block: 0; FBW7 activator: 0; MITF primary: 57*; MITF inh conf: 5; AlphaScreen intf2: 11

What do the screens show for `CC1(C)CC(N2COc3c(cc(Cl)c4cccnc34)C2)CC(C)(C)N1`?
GPR151 activ: -1; TEAD-YAP block: 40*; FBW7 activator: 0; MITF primary: 52*; MITF inh conf: 68*; AlphaScreen intf2: 100*

What do the screens show for `CN1CCC(N(C)Cc2cccc(F)c2)CC1`?
GPR151 activ: 0; TEAD-YAP block: -4; FBW7 activator: 0; MITF primary: 59*; MITF inh conf: -1; AlphaScreen intf2: 3

What do the screens show for `COCCCNCCCOc1ccc(OCc2ccccc2)cc1`?
GPR151 activ: 0; TEAD-YAP block: -11; FBW7 activator: 0; MITF primary: 54*; MITF inh conf: 6; AlphaScreen intf2: 16

How did CN1CCC(=NNc2nc3ccccc3[nH]2)CC1 do in these assays?
GPR151 activ: -1; TEAD-YAP block: -26; FBW7 activator: 0; MITF primary: 53*; MITF inh conf: 8; AlphaScreen intf2: 2

What do the screens show for `CCOC(=O)c1oc(-c2ccc(F)cc2)nc1C`?
GPR151 activ: 5; TEAD-YAP block: -6; FBW7 activator: 0; MITF primary: 67*; MITF inh conf: 14; AlphaScreen intf2: 17

Results for COc1ccccc1-c1nnc(SCC(=O)N2CCc3ccccc32)o1 ?
GPR151 activ: 2; TEAD-YAP block: 6; FBW7 activator: 0; MITF primary: 62*; MITF inh conf: 9; AlphaScreen intf2: -9

Results for O=c1[nH]c2c([N+](=O)[O-])cccc2c2ccccc12 ?
GPR151 activ: 1; TEAD-YAP block: 13; FBW7 activator: 0; MITF primary: 8

How did CC1CCC(N2CCN(Cc3cccc(F)c3)CC2)CC1 (stereo unspecified) do in these assays?
GPR151 activ: 0; TEAD-YAP block: -7; FBW7 activator: 0; MITF primary: 54*; MITF inh conf: 7; AlphaScreen intf2: 14

Results for O=c1cc(-c2ccccc2O)oc2cc(O)ccc12 ?
GPR151 activ: -2; TEAD-YAP block: 23; FBW7 activator: 0; MITF primary: -2

How did Cc1cc(Br)ccc1NC(=O)COc1cccc(C(F)(F)F)c1 do in these assays?
GPR151 activ: 0; TEAD-YAP block: -4; FBW7 activator: 0; MITF primary: -14

How did CCc1ccc(CN2CCN(Cc3cc(OC)c(OC)c(OC)c3)CC2)cc1 do in these assays?
GPR151 activ: 0; TEAD-YAP block: 2; FBW7 activator: 0; MITF primary: 58*; MITF inh conf: -3; AlphaScreen intf2: 1

How did O=C(CN1CCc2ccccc2C1)Nc1ccc(C(=O)N2CCCCC2)cc1 do in these assays?
GPR151 activ: 2; TEAD-YAP block: -16; FBW7 activator: 0; MITF primary: 60*; MITF inh conf: 11; AlphaScreen intf2: 19

Results for O=C(CNCc1cccnc1)Nc1ccccc1N1CCOCC1 ?
GPR151 activ: 0; TEAD-YAP block: -2; FBW7 activator: 0; MITF primary: 102*; MITF inh conf: -102; AlphaScreen intf2: -4
